ARNT-TACC3 inh – disrupts binding between human ARNT and TACC3; hit rate 0.66% among 390,000; AID 623870; Q9Y6A5; inhibition, % at 9.99 µM; AlphaScreen His-ARNT PAS-B/GST-TACC3 binding, luminescence; TACC3 fragment carries E629A point mutation;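 active = mean inhibition of replicates at least 50% and at least half of replicates each reaching 50%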;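 also: 0% = complete ARNT plus TACC3 wells and 100% = ARNT alone without TACC3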
GSIS activator – primary screen for activators of insulin secretion dependent on glucose, INS-1E cells, GLuc reporter luminescence; hit rate 0.61% among 370,000; AID 743287; activation, % at 16.6 µM; INS-1E GLuc reporter insulin secretion, 2-3 h;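 active = lowest replicate activation of at least 40%, so every replicate reaches that level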;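 also: 0% = median of neutral control wells and 100% = median of IBMX positive control wells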
hiPSC survival – increases survival of single human iPS cells; hiPSC single-cell survival, ATPlite luminescence; 100% = ROCK inhibitor wells, 0% = DMSO; survival enhancement, % at 20 µM; hit rate 0.044% among 360,000; in the data active = survival enhancement above about 18%;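 also: cells exposed to compounds for 16 hours before the ATP read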
NRP1-CendR mod – NRP-1/CendR interaction modulation; FAM-RPARPAR peptide binding to NRP-1, fluorescence polarization; inhibition, % at 25 µM; hit rate 0.85% among 360,000;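 active = inhibition or corrected inhibition above about 18%, plus a signal ratio from 0.5 to 1.5, limit read from the data, passing the limit was not always enough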
ABCB6 inh 2 – blocks the human ABCB6 transporter | AID 602162 | K562-ABCB6 porphyrin accumulation, flow cytometry, 1 h; hits give low values | fluorescence ratio to DMSO, % at 10 µM | hit rate 0.19% among 360,000 | Q9NP58;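 active = fluorescence ratio to DMSO below 75%, the collection mean minus 3 SD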;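 also: signal is porphyrin accumulated inside mitochondria; 100% equals median channel fluorescence of DMSO control wells; lower ratio means ABCB6 inhibition with less porphyrin fluorescence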
Target sequence (Q9NP58 whole entry, looked up): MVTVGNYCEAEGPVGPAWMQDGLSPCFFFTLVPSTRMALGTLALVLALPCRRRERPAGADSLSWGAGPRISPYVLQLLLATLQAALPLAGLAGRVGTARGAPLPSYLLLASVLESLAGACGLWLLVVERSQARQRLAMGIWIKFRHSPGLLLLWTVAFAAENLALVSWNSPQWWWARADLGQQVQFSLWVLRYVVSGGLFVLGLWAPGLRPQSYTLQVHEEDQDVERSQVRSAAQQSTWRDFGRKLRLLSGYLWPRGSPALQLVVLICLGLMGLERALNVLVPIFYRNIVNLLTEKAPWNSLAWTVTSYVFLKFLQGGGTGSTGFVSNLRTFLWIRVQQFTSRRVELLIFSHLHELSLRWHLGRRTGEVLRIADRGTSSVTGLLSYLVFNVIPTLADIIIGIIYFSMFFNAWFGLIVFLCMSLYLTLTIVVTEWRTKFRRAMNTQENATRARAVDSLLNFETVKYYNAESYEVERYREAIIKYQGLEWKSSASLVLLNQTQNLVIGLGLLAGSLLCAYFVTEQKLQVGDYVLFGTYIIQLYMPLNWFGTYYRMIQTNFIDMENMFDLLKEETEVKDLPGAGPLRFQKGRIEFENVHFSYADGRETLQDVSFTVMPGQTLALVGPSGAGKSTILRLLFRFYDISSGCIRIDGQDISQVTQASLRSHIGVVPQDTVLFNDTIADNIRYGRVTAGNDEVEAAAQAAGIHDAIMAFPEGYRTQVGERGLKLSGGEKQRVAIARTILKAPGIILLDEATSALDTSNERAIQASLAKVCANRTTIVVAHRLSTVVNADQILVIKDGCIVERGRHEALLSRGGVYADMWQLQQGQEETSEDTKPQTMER
An asterisk follows results filed as active; · = not tested or not shown. Rows were chosen to be rich in hits. Some 1.8% of all compounds tested hit in one or more screens of this group.

SMILES	ARNT-TACC3 inh	GSIS activator	hiPSC survival	NRP1-CendR mod	ABCB6 inh 2
CC(C)NC(=O)N1Cc2cc(C(=O)NC3CCCCC3)nc(-c3cccc(-c4cccnc4)c3)c2[C@H]1CCO	·	-37	·	·	·
O=C(NC12CC3CC(CC(C3)C1)C2)c1ccc(-c2ccc(Cl)cc2)o1	-9	-2	0	-8	84
COC(=O)c1ccc(CSc2nc3scc(-c4cccs4)c3c(=O)[nH]2)o1	-9	·	0	-32	59*
CN(C)CC#Cc1ccc([C@@H]2[C@H]3CN(C(=O)C4CCCC4)CCCCN3[C@H]2CO)cc1	7	·	·	·	·
COc1ccc([N+](=O)[O-])cc1/C=N/NC(=O)CNC(=O)C(c1ccccc1)c1ccccc1	-10	-34	-1	0	99
COc1ccc(-n2nc3c(N)n[nH]c3cc2=O)cc1	·	6	1	29*	99
COc1ccc(C(O)c2nccc3cc(OC)c(OC)cc23)cc1OC (stereo not given)	6	83*	0	4	90
CC(C)(C)c1cc[n+](C2=C([O-])c3ccccc3C(=O)/C2=N\S(=O)(=O)c2cccs2)cc1	·	-25	-1	31*	99
CN(C(=O)COC(=O)c1cnc(Cl)c(Cl)c1)C1CCCCC1	12	·	3	24*	106
O=C(CCc1ccccc1)NC1(Cc2ccccc2)CCN(CCc2cccs2)C1=O (stereo not given)	-11	-18	8	19*	92
COc1ccc(-c2cc(C)no2)cc1S(=O)(=O)NCc1cccc(C)c1	0	21	0	36*	98
O=S(=O)(O)c1cccc2c(N=Nc3ccc(O)c4ncccc34)cccc12	73*	·	0	54	97
O=C(C1CCC1)N1C[C@@H]2N[C@H](C1)C2c1ccc(/C=C/c2ccccc2)cc1 (stereo not given in full)	·	-4	·	·	·
CCN1c2ccccc2N(C)C1(C)c1ccccc1 (stereo not given)	64*	·	-4	-26	125
CCOC(=O)c1cn(-c2ccccc2)nc1-c1cccnc1	-1	·	5	3	103
CCS(=O)(=O)N[C@@H]1C=C[C@H](CC(=O)NCc2ccccn2)O[C@@H]1CO	·	-3	·	·	·
COCC(=O)Nc1ccc2c(c1)[C@@H]1C[C@H](CC(=O)NCCc3ccccc3)O[C@H](CO)[C@@H]1O2	-1	4	·	·	·
COc1cccc(CN2CC3(CN(Cc4ccccn4)C3)c3c([nH]c4cc(OC)ccc34)[C@H]2CO)c1	·	8	·	·	·
CC12CNCC(C)(CN(C(c3ccccc3)c3ccccc3)C1)C2	-3	·	-6	31*	109
CC(=O)c1cccc(NC(=O)C(C)OC(=O)c2cccc(S(=O)(=O)N3CCN(C)CC3)c2)c1 (stereo not given)	5	20	0	8	98
COc1ccc(S(=O)(=O)Nc2ccc3c(c2)C(=O)N([C@@H](C)CO)C[C@H](C)[C@H](CN(C)C(=O)NC2CCCCC2)O3)cc1	-3	-4	·	·	·
C[C@H]1CCC[C@]2(O[C@@H](CCO)C[C@@H](O)[C@@H]2O)O1	4	·	-2	5	98
COc1ccc(-c2ccc3c(c2)[C@@H]2[C@@H](CCN2C(=O)NC2CCCC2)[C@H](CO)N3C)cc1	·	-28	·	·	·
CCCN1Cc2cccc(C(N)=O)c2C1=O	-7	·	8	49*	92
CO/N=C/CC(=O)c1cnc(-c2ccc(Cl)cc2)s1	1	-7	0	26*	104
SMILES	ARNT-TACC3 inh	GSIS activator	hiPSC survival	NRP1-CendR mod	ABCB6 inh 2
C/C(=C/c1ccccc1)C(=O)N1CCN(c2ccccc2F)CC1	-5	-23	0	1	99
CCOC(=O)c1c(-c2cc(OC)c(OC)c(OC)c2)csc1N	·	-30	21*	-2	96
NS(=O)(=O)c1cccnc1Nc1cccc(Cl)c1Cl	-1	·	3	24*	204
COC(=O)c1sccc1NC(=O)c1cccs1	-15	11	-1	-8	89
CC(C)CN1CCC(=O)N([C@H](CSc2ccc(Br)cc2)c2ccccc2)CC1	-3	·	0	16	92
CO[C@H]1CN(C)C(=O)c2ccc(NS(C)(=O)=O)cc2OC[C@@H](C)N(Cc2nccs2)C[C@H]1C	-1	-6	·	·	·
CC(C)(C)OC(=O)N[C@H](C(=O)OC(C)(C)C)c1ccccc1	0	5	2	36*	90
CO[C@@H]1CN(C)C(=O)c2cc(NS(=O)(=O)c3ccccc3)ccc2OC[C@H](C)N(Cc2ccccn2)C[C@@H]1C	-1	-2	·	·	·
NC1=NC[C@H](c2ccccc2)N1CCCCC1CCCCC1	4	285*	15	2	97
C/C=C/Cn1c(N(C)Cc2ccccc2)nc2c1c(=O)[nH]c(=O)n2C	-7	47*	-3	3	96
CCCC(=O)N1CCC2(CC1)CN(Cc1cccnc1)[C@@H](CO)c1[nH]c3cc(OC)ccc3c12	·	21	·	·	·
NC(=O)c1ccsc1NC(=O)CSc1ncnc2sccc12	-10	57*	-2	-22	98
N#Cc1ccc(-c2cccc(-c3nc(C(=O)O)cc4c3[C@@H](CCO)N(CC3CCOCC3)C4)c2)cc1	·	2	·	·	·
C[C@@H]1CCCCO[C@@H](CN(C)C(=O)NC2CCCCC2)[C@@H](C)CN([C@@H](C)CO)C(=O)c2cc(NC(=O)c3ccccc3)ccc2O1	·	-30	·	·	·
COc1ccc([C@H]2Cc3cccc(O)c3C(=O)O2)cc1O	1	2	-2	31*	95
CC(C)CC#Cc1ccc2c(c1)O[C@@H](CN(C)Cc1ccncc1)[C@H](C)CN([C@H](C)CO)S2(=O)=O	6	30	·	·	·
COc1ccc(C(=O)N/C(=C\c2ccco2)C(=O)NCCCn2ccnc2)cc1	19	1	-2	-6	99
CS(=O)(=O)Nc1ccc2c(c1)[C@@H]1C[C@@H](CC(=O)NCc3cc(F)ccc3F)O[C@@H](CO)[C@@H]1O2	3	-4	·	·	·
CCC(c1nnnn1C1CCCCC1)N(Cc1ccco1)Cc1cc2ccc(OC)cc2[nH]c1=O (stereo not given)	-12	·	4	29*	101
CCc1ccccc1N(CC)C(=O)c1cn(C)c(=O)c2cc(OC)c(OC)cc12	3	·	-2	4	146
C[C@H](CO)N1C[C@H](C)[C@@H](CN(C)Cc2ccc(-c3ccccc3)cc2)Oc2c(NC(=O)CCC(F)(F)F)cccc2C1=O	·	-20	·	·	·
Cc1[nH]n(-c2nc(-c3ccccc3F)cc(=O)[nH]2)c(=O)c1CCO	45*	7	1	4	94
COC(C[C@@H](O)C[C@H](O)[C@@H](C)OCc1ccccc1)OC	2	9	-2	21*	87
Oc1ccccc1C=NNC(=S)NN=Cc1ccccc1O	61*	-47	4	-4	100
COCc1cn(CC[C@H]2CC[C@@H](NC(=O)c3ccncc3)[C@H](CO)O2)nn1	-47	7	·	·	·
C[C@@H]1CN([C@@H](C)CO)C(=O)c2cc(NC(=O)c3ccncc3)ccc2O[C@@H](C)CCCCO[C@H]1CN(C)C(=O)c1ccccc1	42	-2	·	·	·
CN(CCNC(=O)c1cccc(N2CCCC2=O)c1)Cc1ccccc1	-2	·	-1	18*	93
